Compound activity as filed in PubChem BioAssay.
D3 ag – agonists of human D3 dopamine receptor; 410,000 tested, 0.58% active; max activation, %; P35462; D3R DiscoveRx beta-arrestin cells, luminescence, 90 min; in the data active = max activation above about 30%; also: 0% is about no effect
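Cells at 1500/well, incubated overnight, then treated with pinned compounds (dopamine as control) for 90 min at 37 degrees C. DiscoveRx reagent added for 30 - 60 minutes at room temperature; luminescence read.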
D1 potentiator – enhances dopamine response at the human D1 receptor; AID 504651; 360,000 tested, 0.036% active; P21728; potentiation, % at 10 µM; HEK293 TREx D1 cells, calcium flux, dopamine EC20 potentiation; in the data active = potentiation above about 30%; also: 0% is about no effect
Target sequence (P21728 whole entry, looked up): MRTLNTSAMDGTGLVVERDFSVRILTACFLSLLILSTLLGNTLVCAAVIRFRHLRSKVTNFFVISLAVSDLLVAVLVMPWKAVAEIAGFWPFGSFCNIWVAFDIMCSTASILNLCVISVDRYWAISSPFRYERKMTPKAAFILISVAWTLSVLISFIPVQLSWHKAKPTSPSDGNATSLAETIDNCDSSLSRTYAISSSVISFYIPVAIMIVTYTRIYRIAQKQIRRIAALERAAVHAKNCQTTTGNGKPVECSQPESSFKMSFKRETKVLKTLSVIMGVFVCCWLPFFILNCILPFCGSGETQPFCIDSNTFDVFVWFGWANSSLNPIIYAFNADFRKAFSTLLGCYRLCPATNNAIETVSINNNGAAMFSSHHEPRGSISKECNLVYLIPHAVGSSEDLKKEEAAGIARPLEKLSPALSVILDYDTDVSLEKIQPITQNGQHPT
D1 antag – blocks dopamine activation of the human D1 receptor. AID 504652. P21728. 360,000 tested, 3.2% active. activity change, negative = inhibition, % at 10 µM. HEK293 TREx D1 cells, calcium flux, dopamine EC80; hits give low values; in the data active = activity change below about -30%; also: % is scaled to controls: 0 for no effect and ±100 for the full control effect
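Allosteric or orthosteric antagonism assessed as attenuation of the calcium response to EC80 dopamine, added 180 s after compound, in induced HEK293 Trex D1 cells loaded with no-wash calcium dye.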
D1 ag – activates the human D1 dopamine receptor. P21728. HEK293 T-REx D1 cells, calcium flux, agonist mode. activation, % at 2 µM. 360,000 tested, 1% active. AID 504660; in the data active = activation above about 30%; also: 0% is about no effect
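Inducible HEK293 T-REx D1 cells, force-coupled to calcium signalling, were plated at 4000 cells/well with tetracycline and held overnight at 30 C. After no-wash calcium dye loading, compound-evoked calcium rise over 180 s flagged agonists.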
D3 antag – D3 dopamine receptor (human) antagonism. D3R cells, DiscoveRx beta-arrestin luminescence, antagonist mode; hits give low values. max response, negative = inhibition, %. 360,000 tested, 2.5% active. AID 652054; in the data active = max response below about -50%; inconclusive = no clear call, values can overlap the other calls; also: % is scaled to controls: 0 for no effect and ±100 for the full control effect
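Cells plated overnight at 1500 cells/well, then exposed to library compounds with dopamine controls for 90 minutes at 37 degrees C. DiscoveRx reagent added for 30–60 minutes at room temperature; luminescence read, quantitative HTS format.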
Active calls of the source: *; ? = inconclusive; · = not tested or not shown; ! = not confirmed by another sample. The list is not random: actives were taken first. Their share in the collection is about 6%.

SMILES	D3 ag	D1 potentiator	D1 antag	D1 ag	D3 antag
CC(=O)OCC(=O)[C@@]12OC(C)(C)O[C@@H]1CC1C3C[C@H](F)C4=CC(=O)C=CC4(C)[C@@]3(F)C(O)CC12C (stereo not given in full)	6	-3	21	-1	-20
COc1cc(OC)cc(C(=O)Nc2ccc(C(=O)c3ccncc3)cc2)c1	5	-2	-38*	5	-10
CN(C)CCCOC(=O)c1ccccc1Cl	-4	5	-11	2	?
COc1ccc(NC(=O)CN(C)C(=O)C(Sc2ccccc2)c2ccccc2)cc1 (stereo not given)	1	-5	6	1	-17
O=C(CN1CCCCCC1)Nc1ccc(Oc2ccccc2)cc1	-6	-10	-38*	67*	3
Cn1cc(/C=C2/SC(=O)N(CC(=O)Nc3ccc4c(c3)OCO4)C2=O)c2ccccc21	0	·	·	·	-84*
COc1cccc(CN2CCNC(=O)C2CC(=O)NCC2CCOCC2)c1 (stereo not given)	6	-1	2	4	2
O=C(CCc1nc2ccccc2s1)OCC(=O)c1ccccc1	-2	-6	-1	2	-5
O=C(NC12CC3CC(CC(C3)C1)C2)OCCNC1CCCCC1	-10	15	22	16	-23
COc1ccc(NC2SC(=O)N(C)C2=O)cc1 (stereo not given)	0	-2	-1	-1	6
CC(C)OC(=O)NCCOC(=O)Nc1ccc(Cl)c(Cl)c1	16	-3	-40*	9	20
COc1ccc(N(CC(=O)N/N=C/c2ccc(-c3ccc([N+](=O)[O-])cc3)o2)S(=O)(=O)c2ccc(C)cc2)cc1	7	-10	8	73*	-18
Cc1cc2[nH]c3c(=O)n(Cc4ccccc4F)ncc3c2s1	·	-4	-72*!	0	·
CCOc1ccc(NC(=O)Nc2ccc3snnc3c2)cc1	4	-4	-39*	28	·
Cc1nc(N2CCN(Cc3ccccc3)CC2)nc2c1CCC2	-17	-2	11	-4	-67*
Cc1cc(C(=O)OCC(=O)N2CC(C)OC(C)C2)c(C)n1-c1ccccc1 (stereo not given)	5	·	-65*	7	24
CN(CCc1ccccc1)C1CCCN(S(=O)(=O)c2cccc(F)c2)C1 (stereo not given)	-7	-11	-9	-3	-63*
CN(C(=O)COC(=O)c1ccc(Cl)s1)C1(C#N)CCCCC1	-10	1	-5	4	0
COCCn1nnnc1CN(CCc1ccccc1)Cc1cc2ccc(C)cc2[nH]c1=O	-11	-1	-38*	0	0
CCOc1cc(S(=O)(=O)n2nc(C)cc2C)ccc1Br	7	2	4	3	12
C=CCN(C(=O)Cn1nc(C)n2c(cc3cc(C)ccc32)c1=O)c1ccccc1	-2	0	-8	2	0
Cn1c(=O)oc2cc(S(=O)(=O)NCCN3CCN(c4ccccc4F)CC3)ccc21	11	-10	-75*	2	-54*
Cc1ccc(N(CC(O)CN2CCCCC2)S(=O)(=O)c2ccccc2[N+](=O)[O-])cc1 (stereo not given)	-17	0	3	3	-51*
COc1ccc(-n2ncc3c(N4CCC(C(N)=O)CC4)ncnc32)cc1	1	-2	32	0	-11
CCN(CC)c1ccc(C=Nc2ccccc2)c(O)c1	-3	-9	-15	1	-54*
O=C(Nc1ccc(F)cc1F)c1ccc(-n2cnnc2)cc1	5	-5	-4	1	·
CCc1c(N)nc(N)nc1Nc1ccccc1C	10	·	·	·	7
O=C(NC1CCCCC1)c1cccc2c1C(=O)c1ccc(N3CCC(Cc4ccccc4)CC3)cc1S2(=O)=O	6	·	·	·	12
